One may read the inhibition as the relative decrease from the control value, in per cent.

Data on one compound can be found in PubChem BioAssay AID540345 (The Scripps Research Institute Molecular Screening Center, 2011).

A number with no mark means an inactive call. No rule for the calls is given here.

For this experiment, the system named is Potassium Channel [KATP]. As to the kind of experiment: selectivity profile over receptors, transporters, CYPs – biochemical, Ricerca HitProfilingScreen, CYP450, set 2, selectivity assay for GPR7 antagonist project, profiling panel (AID 540345). To be noted: Ricerca radioligand binding/CYP panel, at 10 µM, stronger effect = higher value.

For `COc1ccc(Oc2c(Cl)cnn(C3c4ccccc4-c4ccccc43)c2=O)cc1`, the inhibition was -5%.
